GLP-1R inv ag: qHTS of GLP-1 Receptor Inverse Agonists (Inhibition Mode). Glucagon-like peptide 1 receptor (Homo sapiens), P43220. HEK293 GLP-1R CRE-luciferase, luminescence, 24 h; GLP-1R form is constitutively active. Potency, µM (top dose mostly 38.3 µM), without a hit: at the top dose activity change, negative = inhibition, most hits filed as inhibitors. 410,000 compounds, 1.6% hits. AID 624417, 2012; further: on the % scale 0 is the no-effect control and ±100 the full control effect; nearly all actives have a fitted effect of over 55% in size
Target sequence (P43220 whole entry, looked up): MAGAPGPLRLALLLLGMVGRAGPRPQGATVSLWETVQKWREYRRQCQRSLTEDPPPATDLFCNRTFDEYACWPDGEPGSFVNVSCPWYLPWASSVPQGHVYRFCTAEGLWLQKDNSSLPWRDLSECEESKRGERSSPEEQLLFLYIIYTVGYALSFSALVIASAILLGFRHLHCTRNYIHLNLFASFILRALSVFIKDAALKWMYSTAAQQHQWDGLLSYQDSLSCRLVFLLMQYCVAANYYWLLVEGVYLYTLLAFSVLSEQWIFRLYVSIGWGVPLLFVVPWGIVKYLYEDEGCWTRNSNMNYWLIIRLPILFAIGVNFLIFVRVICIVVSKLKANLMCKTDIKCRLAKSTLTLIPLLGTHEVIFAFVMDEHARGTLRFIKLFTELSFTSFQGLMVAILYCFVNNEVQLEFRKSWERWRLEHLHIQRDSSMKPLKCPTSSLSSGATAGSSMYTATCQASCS
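Assay principle: reduced luminescence from a cAMP-responsive reporter in HEK293 cells co-expressing a constitutively active GLP-1R. Conditions: 24 hr compound incubation, 37 deg C, 5% CO2.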
HEK293 tox: qHTS of GLP-1 Receptor Inverse Agonists: Cytotox Screen; HEK293 cAMP-luciferase reporter cells, luminescence, 24 h; 410,000 compounds, 0.13% hits; Potency, µM (doses to about 38.3 µM), without a hit: at the top dose activity change, negative = inhibition, usual class: inhibitors;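 further: loss of luciferase light is scored as toxicity; on the % scale 0 is the no-effect control and ±100 the full control effect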
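Cells in DMEM/10% Nu serum/1% pen-strep, 1536-well format. Pre-incubated 12 h, dosed with 23 nL compound, incubated a further 24 h. Luciferase detection, 12 min at room temp, luminescence.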
Pin1 inhibitor: qHTS Assay to Find Inhibitors of Pin1; Peptidyl-prolyl cis-trans isomerase NIMA-interacting 1 (Homo sapiens), Q13526; Pin1 FP peptide displacement, HiFluor488, 10 min; Potency, µM (top dose mostly 115 µM), without a hit: at the highest dose activity, negative = inhibition, most hits filed as inhibitors; 390,000 compounds, 0.009% hits; AID 504891, 2011; active means well fitted inhibition curve with a large enough effect in the polarisation, with a control signal flat, not every such curve was filed as active; inconclusive means small, poorly fitted or top-dose-only effect, or effect the other way, or a change in a side signal; inactive means no such curve, though single readings can be large or run the other way; the % refers to the polarisation; further: on the % scale 0 is the no-effect control and ±100 the full control effect
Target sequence (Q13526 whole entry, looked up): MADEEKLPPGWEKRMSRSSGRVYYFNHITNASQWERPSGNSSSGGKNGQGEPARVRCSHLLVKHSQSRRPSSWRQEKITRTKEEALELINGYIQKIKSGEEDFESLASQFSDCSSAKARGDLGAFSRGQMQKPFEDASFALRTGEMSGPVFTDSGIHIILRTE
Tb PGK inh: qHTS Assay to Find Inhibitors of Phosphoglycerate Kinase; Phosphoglycerate kinase, glycosomal (Trypanosoma brucei brucei), P07378; PGK/GAPDH coupled, Kinase-Glo luminescence, 60 min; Potency, µM (series often up to 57.5 µM), for the others: top-dose activity change, negative = inhibition, actives largely listed as inhibitors; 380,000 compounds, 0.043% hits; AID 602233, 2012; further: on the % scale 0 is the no-effect control and ±100 the full control effect; nearly all actives have a fitted effect of over 60% in size
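Luminescent ATP detection (Kinase-Glo Plus) follows a 60-minute room-temperature incubation, with wells lacking PGK as controls. Buffer: 100 mM TEA (pH 7.6), 5 mM MgCl2, 0.01% Tween-20. Coupling enzyme GAPDH (100 nM final) supplies unstable 1,3-BPG in-well.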
GLP1R ag: qHTS of GLP-1 Receptor Agonists; Glucagon-like peptide 1 receptor (Homo sapiens), P43220; HEK293 GLP-1R CRE-luciferase, luminescence, 4-6 h; cells express a hypersensitive GLP-1R form; Potency, µM (doses to about 45.6 µM), for the others: at the top dose activation, most hits filed as activators; 380,000 compounds, 0.007% hits; further: % of control where 0% means no effect
Tb PFK inh-1: qHTS Assay to Find Inhibitors of T. brucei phosphofructokinase; ATP-dependent 6-phosphofructokinase (Trypanosoma brucei brucei), O15648; T. brucei PFK, ADP-Glo luminescence; Potency, µM (highest dose often 57.5 µM), for inactives: at the highest dose activity, negative = inhibition, most hits filed as inhibitors; 330,000 compounds, 0.17% hits; AID 485367, 2010;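 further: 0% = uninhibited 1x PFK enzyme wells and -100% = no-enzyme wells; nearly all actives have a fitted effect of over 60% in size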
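In TEA buffer at pH 8.0 with 5 mM MgCl2, enzyme (1.25 nM) converted F6P (0.5 mM) and ATP (0.1 mM) for 45 min at room temperature. ADP product was read by luciferase luminescence.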
TbPFK ATP: Tb PFK orthogonal confirmatory assay using ATP depletion (Kinase-Glo Plus) as an alternative measure of Tb PFK activity: Hit Validation; shares compounds with Tb PFK inh-1; Tb PFK enzyme, ATP depletion, Kinase-Glo Plus luminescence; Potency, µM (top dose mostly 57.5 µM), for inactives: top-dose inhibition; 1,100 compounds, 47% hits; AID 504636, 2011; calls by dose curve; further: nearly all actives have a fitted effect of over 60% in size
Tb PFK inh-2: Inhibitors of T. brucei phosphofructokinase: Hit Validation | purified T. brucei PFK, ADP-Glo luminescence, 45 min | Potency, µM (highest dose often 57.5 µM), for the others: top-dose activity change, negative = inhibition, most hits filed as inhibitors | 1,100 compounds, 41% hits | shares compounds with Tb PFK inh-1;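 further: plate controls were full PFK enzyme control for no effect and no enzyme control for full effect; nearly all actives have a fitted effect of over 60% in size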
Active calls of the source: *; i = inactive; ? = inconclusive; / = no result given; [ ] = dose if it differs, or a comment. Hits are enriched below; roughly 1.8% of the tested compounds scored in any of these assays. Unless noted, the call rests on the fitted dose curve; in most records, active means well fitted curve in the direction sought with a large enough effect; inconclusive means small, poorly fitted or top-dose-only effect, or another doubt; inactive means no such curve, though single readings can be large; an effect the other way counts as inactive or inconclusive. Potency means the concentration at half of the fitted maximal effect.

SMILES | GLP-1R inv ag | HEK293 tox | Pin1 inhibitor | Tb PGK inh | GLP1R ag | Tb PFK inh-1 | TbPFK ATP | Tb PFK inh-2
C[C@H]1CNC(=O)c2c(C(=O)Nc3cccc(Cl)c3)ncn21 | 79% | 12% | / | 2% | 11% | / | / | /
COc1ccc(N2CCN(Cc3nc(-c4ccccc4)no3)CC2)cc1 | ? | 15% | 0% | -7% | 10% | 24µM* | 4% | 3%
O=C(COc1ccc(/C=C\[N+](=O)[O-])cc1)N1CCOCC1 | 4% | 5% | ? | 3% | -3% | ? | -22% | ?
COc1cccc(C(=O)Nc2ccc3nc(SCC(=O)N(C)c4ccccc4)sc3c2)c1 | ? | ? | 11% | i | / | / | / | /
NS(=O)(=O)c1ccc(NC(=S)N2CCN(c3cccc(Cl)c3)CC2)cc1 | ? | -3% | 0% | -9% | -3% | ? | 11µM* | 15µM*
CCOC(=O)c1c(-c2ccc(C)o2)csc1NC(=O)COC(=O)c1ccc(NC(N)=O)cc1 | -28% | ? | 41% | -2% | -3% | 2.1µM* | ? | -20%
CN1CC[C@]23c4c5ccc(O)c4OC2C(O)CCC3[C@H]1C5 (stereo partly drawn) | / | / | / | / | -7%[96 µM] | / | / | /
CC(=O)Nc1cc(C(=O)CSc2nnc(C3CC3)n2C2CC2)ccc1O | -1% | -3% | ? | -1% | -3% | ? | ? | ?
O=C1C(=O)c2ccccc2-c2ccccc21 | ? | ? | / | ? | -12% | 6% | / | /
COc1ccc(C=CC(=O)c2c(OC)cc(OC)c(OC)c2O)cc1 | ? | ? | -2% | -1% | -9% | / | / | /
CC(C)c1ccc(NC(=O)Nc2nc(C(N)CCc3ccccc3)cs2)cc1 (stereo not drawn) | ? | -30% | / | / | -22% | / | / | /
Cc1ccc(-c2c[n+](Cc3ccc(Cl)c(Cl)c3)c3n2CCC3)cc1 | -37% | -36% | -2% | i | -4% | 6µM* | 4.8µM* | 13µM*
COc1ccc(/C=N\NC(=O)c2cccc(F)c2)cc1COc1ccccc1 | ? | -34% | 13% | 1% | ? | / | / | /
O=C(O)c1cc(-c2ccco2)nn1-c1ccc(Cl)cc1 | -3%[0.307 µM] | 6%[0.307 µM] | / | ? | 1% | ? | ? | ?
O=C(CSc1n[nH]c(=O)n1C1CC1)Nc1ccc(F)c(Cl)c1 | 12% | 1% | 0% | 5% | 5% | ? | ? | ?
CN(C)c1cc(Cl)c2nonc2c1N | 7% | -1% | -12% | -5% | 21% | ? | 21µM* | ?
O=C(CN1CCCC1=O)N1CCOCC1 | 35% | 7% | 4% | -9% | -15% | -5% | / | /
CCc1ccc(CNC(=O)C2CCN(C(=O)c3ccc(-n4c(C)cc5ccccc54)s3)CC2)cc1 | ? | -1% | 25% | i | / | / | / | /
CCOc1cc(CNCCO)cc(Br)c1OCc1ccc(Cl)cc1 | ? | ? | 1% | -6% | -5% | -2% | / | /
O=C(CN1CCOCC1)Nc1ncc(Cc2cccc(Cl)c2)s1 | ? | 1% | -3% | / | 19% | ? | ? | ?
O=C1NC(=Nc2ccccc2)S/C1=C\C=C\c1ccco1 | 6% | ? | 8% | -6% | 1% | 7.6µM* | ? | ?
CCOC(=O)c1c(NC(=O)CSc2nnc(CNc3ccc(OC)cc3)n2C)sc(C)c1C | ? | ? | -3% | -9% | -2% | 2% | / | /
COc1ccc(OC)c(S(=O)(=O)N(C(C)=O)c2ccc3oc(=O)sc3c2)c1 | 6% | -13% | -3% | 0% | 3% | ? | -21% | ?
O=P(O)(O)c1ccccc1OCCOCCOCCOCCOc1ccccc1P(=O)(O)O | 18% | -19% | ? | -4% | -1% | 16% | / | /
Cc1c(Br)c([N+](=O)[O-])nn1CC(=O)Nc1ccc(Cc2ccncc2)cc1 | ? | -13% | -14% | -6% | 2% | 13µM* | 13µM* | 21µM*
SMILES | GLP-1R inv ag | HEK293 tox | Pin1 inhibitor | Tb PGK inh | GLP1R ag | Tb PFK inh-1 | TbPFK ATP | Tb PFK inh-2
Cc1ccc(NS(=O)(=O)c2ccc(Cl)c(NC(=S)NC(=O)C3CCCCC3)c2)cc1Cl | ? | ? | 9% | -3% | -11% | 1% | / | /
O=C(NCCCN1CC1)Nc1cccc2ccccc12 | 0% | 7% | -3% | i | -3% | / | / | /
Cc1ccc(N2C(=O)NC(=O)/C(=C/c3ccc(-c4ccc(C(=O)O)c(Cl)c4)o3)C2=O)cc1 | 11% | 1% | ? | -19% | -4% | 27% | / | /
C=CC[C@@H](CC(=O)N(CCO)Cc1ccccc1)C(=O)N[C@H](COC(=O)[C@H](CC=C)CC(=O)OC(C)(C)C)Cc1c[nH]c2ccccc12 | ? | -21% | -3% | -8% | -3% | -1% | / | /
Nc1ccc2ccccc2c1 | 5% | 0% | 0% | -8% | 0% | / | / | /
O=[N+]([O-])c1ncccc1OCc1ccc(Cl)c(Cl)c1 | ? | -5% | 4% | -9% | 26% | ? | 15µM* | 17µM*
CCN(CC)CCOC(=O)c1ccc(N/C=C(/C#N)c2nc(-c3ccc4c(c3)OCO4)cs2)cc1 | -2% | 4% | ? | i | 8% | ? | -30% | ?
